The values below come from PubChem BioAssay (NCATS).

Each structure is given as a SMILES string. Inconclusive results are not listed. Calls of active or inactive are those of the source. Calls follow the shape of the dose curve; as a rule, active = well fitted inhibition curve with a large enough effect; inconclusive = small, poorly fitted or top-dose-only effect; inactive = flat fitted curve, though single readings scatter.
% is scaled to controls: 0 for no effect and ±100 for the full control effect; potency is read from the fitted curve at half-maximal effect.

The test system of this test is CRL-7250. The experiment in a line: Cytotoxic Profiling of Annotated Libraries Using Quantitative High-Throughput Screening (AID 1296008). Also: nearly all actives have a fitted effect of over 60% in size. To be noted: Five cell lines viability, CellTiter-Glo ATP luminescence, 48-72 h; max response: hits give low values. An excerpt:
Cell-based phenotypic screening is a commonly used approach to discover biological pathways, novel drug targets, chemical probes and high-quality hit-to-lead molecules. Many hits identified from high-throughput screening campaign are ruled out through a series of follow-up potency, selectivity/specificity, and cytotoxicity assays. Prioritization of molecules with little or no cytotoxicity for a more in-depth downstream evaluation influence the future direction of projects, so cytotoxicity profiling of the screening libraries at early stage is essential for increasing the likelihood of candidate success. […] For the annotated library, we also examined the primary targets and mechanistic pathways regularly associated with cell death. To our knowledge, this is the first study to use high-throughput screening to profile large libraries for cytotoxicity assessment in both normal and cancer cell lines. In summary, the results generated here constitutes a valuable resource for the scientific community and provides insight on identifying cytotoxic compounds with particular mechanisms of action, and prioritizing compounds with suitable cytotoxicity profile for further evaluation.
A pintool (Kalypsys) was used to transfer 23 nL of compound solution to the 1536-well assay plates. After 48 or 72 hr incubation at 37 degree Celsius, 5% CO2 and 95% humidity, 2.5 uL of CellTiter-Glo (Promega) was dispensed into each well using a dispenser (Aspect Automation, St. Paul, MN) with solenoid valves (Lee Valves, Westbrook CT). Plates were left at room temperature for 10 min before imaging the ATP-coupled luminescence using a ViewLux microplate imager (PerkinElmer, Waltham, MA).
For orientation: ATP-based viability assays read luminescence as a measure of living cells.
In the case of `Cn1cnc(-c2nccc3c(=O)[nH]c(OCCCC(F)(F)F)nc23)c1`, the Potency was 5.8 µM (active).
Regarding `OCC(CO)(CO)NCC(O)Cn1c2ccc(Cl)cc2c2cc(Cl)ccc21` (stereo not given), the max response is -2.15% (inactive).
Consider `Cn1c(NC[C@@H](N)Cc2ccccc2)nc(-c2ccncc2)c(-c2ccc3ccccc3c2)c1=O`, for which the max response was -1.38% (inactive).
`Cn1nccc1Nc1nccc(-c2ccn([C@H](CO)c3ccc(Cl)c(F)c3)c(=O)c2)n1`: the call was inactive.
For the compound `CN(C)CCCNc1nc(CN2CCN(C(c3ccc(Cl)cc3)c3ccc(Cl)cc3)CC2)nc2ccccc12`, the max response is 1.9% (inactive).
Take `CC1CCN(C(c2ccc(F)cc2)c2ccc(C(C)C(=O)O)cc2-c2ccc(C(F)(F)F)cc2)CC1` (stereo not given): the max response is -3.89% (inactive).
In the case of `COCCOCCOc1ccc(C2=N[C@@](C)(C(=O)O)CS2)c(O)c1`, the max response was -74.5% (inactive).
As to `Cc1[nH]c(/C=C2\C(=O)Nc3ccc(F)cc32)c(C)c1C(=O)NC[C@H](O)CN1CCOCC1`, the Potency was 6.51 µM (active).
For `Cc1ccccc1C(=O)Nc1ccc(C(=O)N2CCC[C@@H](O)c3cc(Cl)ccc32)c(C)c1`, the max response is -3.25% (inactive).
For the compound `O=C(c1ccc(F)c(F)c1Nc1ccc(I)cc1F)N1CC(O)([C@@H]2CCCCN2)C1`, the Potency was 7.31 µM (active).
For the compound `CC(C)(C)c1ccc(CNC(=S)NCc2ccc(NS(C)(=O)=O)c(F)c2)cc1`, the max response was -28.3% (inactive).
The same measure, in the same setting: with `Cn1cc(-c2cnc3ccc4ccc(CS(=O)(=O)NCc5ccccn5)cc4c(=O)c3c2)cn1` the figure was -6.66% (inactive); with `C=C1CC[C@@H]2[C@](C)(CO)[C@H](O)CC[C@@]2(C)[C@@H]1C/C=C1/C(=O)OC[C@@H]1O`, -17.3% (inactive); with `C/C=C(/COC(=O)/C(C)=C/C)C(=O)OC/C=C/c1ccc(OC)cc1`, -7.59% (inactive).
Turning to `CNc1ccc([N+](=O)[O-])cc1-n1cnc(-c2ccc(C(F)(F)F)cc2)c1`, the max response was 1.42% (inactive).
On to `CC(=O)N1c2ccc(-c3ccc(C(=O)O)cc3)cc2C(Nc2ccc(Cl)cc2)CC1C` (stereo not given), for which the Potency is 1.03 µM (active).
As for `CC(=O)c1c(OCCN2CCCCC2)c(OCCC(C)c2ccc(F)cc2)c2oc(C)nc2c1C` (stereo not given), the max response is -7.29% (inactive).
As for `CCOC(=O)c1cccc(CNc2ccc(N(C)C(=O)Nc3ccccc3)cc2)c1`, the Potency is 1.3 µM (active).
Take `CC1CCC(n2c3cnccc3c3cnc(Nc4ccc5c(n4)CCN(C(=O)CO)C5)nc32)CC1` (stereo not given): the max response was -12.2% (inactive).
Regarding `N#CCC(C1CCCC1)n1cc(-c2ncnc3[nH]ccc23)cn1` (stereo not given), the max response is -27.8% (inactive).
As to `COc1ccccc1-c1cc(Nc2cccc(CS(N)(=O)=O)c2)ncn1`, the Potency was 16.4 µM (active).
With `Cc1ccc2c(Nc3ccc(Cl)cc3)nccc2c1Nc1ncccc1-c1ncnc2nc[nH]c12`, the Potency was 14.6 µM (active).
`CNC(=O)c1cccc2cc(Oc3ccnc4cc(OCC5(N)CC5)c(OC)cc34)ccc12`: the Potency is 4.61 µM (active).
`CN(Cc1ccc(C(=O)O)cc1)c1ccc(OCc2c(-c3c(Cl)cccc3Cl)noc2C2CC2)nc1C(F)(F)F`: the outcome was inactive.
On to `CCC(=O)c1cc(-c2ccc(Cl)cc2)n(-c2ccc(S(N)(=O)=O)cc2)c1C`, for which the call was inactive.
As for `CC(C)N(CCCNC(=O)Nc1ccc(C(C)(C)C)cc1)C[C@H]1O[C@@H](n2cc(Br)c3c(N)ncnc32)[C@H](O)[C@@H]1O`, the max response was -23.7% (inactive).
Regarding `COc1cc(-c2cc(-c3ccc(N4CCNCC4)cc3)cnc2C)cc(OC)c1OC`, the result was inactive.
As for `CN(C)C(=O)c1cc2cnc(Nc3ccc(N4CCNCC4)cn3)nc2n1C1CCCC1`, the max response was 3.25% (inactive).
In the case of `C=C(C)[C@@H]1CC[C@]2(C(=O)O)CC[C@]3(C)C(CCC4[C@@]5(C)C[C@@H](O)[C@H](O)C(C)(C)C5CC[C@]43C)C12` (stereo not given in full), the max response was 4.85% (inactive).
For the compound `CC[C@H](CO)Nc1nc(Nc2cccc(-c3ccccn3)c2)c2ncn(C(C)C)c2n1`, the max response is -6.96% (inactive).
`CCN(CC)c1ccc(C(=C2C=CC(=[N+](CC)CC)C=C2)c2cc(S(=O)(=O)O)ccc2S(=O)(=O)[O-])cc1`: the Potency was 5.31 µM (active).
As to `COc1cc(O)ccc1OCCNCC(O)COc1cccc2[nH]c3ccccc3c12` (stereo not given), the max response was -16.8% (inactive).
As to `O=C(c1ccc(F)c(F)c1Nc1ccc(I)cc1F)N1CC(O)(C2CCCCN2)C1` (stereo not given), the Potency is 9.2 µM (active).
Take `CC1CCN(c2cc(NC(=O)c3ccccc3)ncn2)CC1`: the max response was -6.14% (inactive).
As for `CC1CCC2C(C)(C)C(O)CCC2(C)C12Cc1c(O)cc3c(c1O2)CN(C(CCCN=C(N)N)C(=O)O)C3=O` (stereo not given), the outcome was inactive.
On the same count and under the same terms, under `CC(C)CCC[C@@H](C)[C@H]1CC[C@H]2[C@@H]3CC=C4C[C@@H](OC(=O)NCCN(C)C)CC[C@]4(C)[C@H]3CC[C@]12C` stands “inactive”.
As to `CCC[C@@H](NC(=O)N1C(=O)C(CC)(CC)[C@@H]1Oc1ccc(C(=O)N2CCN(C)CC2)cc1)c1ccc2c(c1)OCO2`, the max response was -1.89% (inactive).
For the compound `CCCCOc1ccc(-c2cncc(C(=O)NCc3cccnc3N3CCOCC3)c2)cc1Cl`, the max response is -9.28% (inactive).
With `CC/C(=C(\c1ccc(O)cc1)c1ccc(OCCNC)cc1)c1ccccc1`, the compound was classed as inactive.
Turning to `CCOC(=O)c1cnn(-c2ccc(NC(=O)C(Cl)=C(Cl)Cl)cc2)c1C(F)(F)F`, the Potency is 20.6 µM (active).
